Only some compounds are listed: those with a hit (about 12% of all), similar ones and a draw of the others.
BAZ2B inh: qHTS Assay for Inhibitors of BAZ2B. 360,000 tested, 4.4% active. AlphaScreen BAZ2B-H3K14Ac peptide displacement. Potency, µM (top dose mostly 114 µM), inactives show at the highest dose activity change, negative = inhibition, actives largely listed as inhibitors; further: on the % scale 0 is the no-effect control and ±100 the full control effect; nearly all actives have a fitted effect of over 60% in size
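Compounds, titrated to a top concentration of 110 uM, were incubated 30 min at room temperature with preformed BAZ2B/acetyl-K14 H3 peptide complex (50 nM each). Proximity signal was measured by AlphaScreen after 20 min with beads.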
G9a block: qHTS Assay for Inhibitors of Histone Lysine Methyltransferase G9a. AID 504332, 2011. Histone-lysine N-methyltransferase EHMT2 (Homo sapiens), Q96KQ7. Potency, µM (doses to about 102 µM), for inactives: at the highest dose activity, negative = inhibition, usual class: inhibitors. 350,000 tested, 8.8% active. G9a H3K9 monomethylation, AlphaScreen, 2 h; further: on the % scale 0 is the no-effect control and ±100 the full control effect; nearly all actives have a fitted effect of over 75% in size
Target sequence (Q96KQ7 913-1193 limits assumed): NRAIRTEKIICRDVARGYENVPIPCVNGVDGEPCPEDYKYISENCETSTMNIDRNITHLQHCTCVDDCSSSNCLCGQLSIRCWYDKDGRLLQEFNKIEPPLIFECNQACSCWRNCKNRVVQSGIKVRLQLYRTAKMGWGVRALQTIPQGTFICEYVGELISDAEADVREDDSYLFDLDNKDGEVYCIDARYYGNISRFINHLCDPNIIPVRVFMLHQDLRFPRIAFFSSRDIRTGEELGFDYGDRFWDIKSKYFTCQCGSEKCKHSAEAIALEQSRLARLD
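AlphaScreen read-out: biotin-H3K9 peptide (500 nM) methylation by 20 nM enzyme with 20 uM SAM, 2 h at room temperature after 15 min compound preincubation; anti-monomethyl H3K9 antibody plus donor/acceptor beads, 10 min dark.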
HP1b binding inh: HTS for Inhibitors of HP1-beta Chromodomain Interactions with Methylated Histone Tails; AlphaScreen HP1-beta / biotin-H3K9me3 peptide binding; Potency, µM (top dose mostly 114 µM), inactives show at the highest dose activity change, negative = inhibition, hits mostly inhibitors; 390,000 tested, 0.56% active; AID 540317, 2011; further: nearly all actives have a fitted effect of over 70% in size
Target sequence (P83916 whole entry, looked up): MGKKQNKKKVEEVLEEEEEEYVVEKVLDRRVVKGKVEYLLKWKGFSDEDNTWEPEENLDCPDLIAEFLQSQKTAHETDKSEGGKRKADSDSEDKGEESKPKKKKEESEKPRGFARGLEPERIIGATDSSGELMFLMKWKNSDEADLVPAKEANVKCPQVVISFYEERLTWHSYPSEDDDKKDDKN
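AlphaScreen: HP1-beta (50 nM) preformed 30 min with biotin-H3(1-18)K9me3 peptide (50 nM) in PBS pH 7.4, 0.01% Tween-20. Compound added for 30 min at RT, then streptavidin donor/nickel chelate acceptor beads (10 ug/mL) for 30 min.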
Sfp inh: qHTS Assay for Inhibitors of Bacillus subtilis Sfp phosphopantetheinyl transferase (PPTase). Potency, µM, for inactives: largest response in the series, negative = inhibition, most hits filed as inhibitors. 4'-phosphopantetheinyl transferase ffp (Bacillus subtilis), Q9F4F7. Biochemical Sfp PPTase activity, qHTS. 310,000 tested, 3.5% active;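 further: the enzyme is Sfp with the accession as filed and its product quenches rhodamine fluorescence; 0% = enzyme reaction without inhibitor and -100% = no enzyme wells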
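Buffer: 50 mM Hepes-Na pH 7.6, 10 mM MgCl2, 0.01% Nonidet P-40, 0.01% BSA. Enzyme 15 nM, pre-exposed to compound 15 min; substrates then added and fluorescence change tracked over 30 min.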
JMJD2A Tudor inh: qHTS Assay for Inhibitors of JMJD2A-Tudor Domain | Potency, µM (highest dose often 114 µM), inactives show top-dose activity change, negative = inhibition, usual class: inhibitors | AlphaScreen JMJD2A-Tudor / H3K4me3 peptide binding | Lysine-specific demethylase 4A (Homo sapiens), O75164 | 390,000 tested, 4.4% active; further: on the % scale 0 is the no-effect control and ±100 the full control effect; nearly all actives have a fitted effect of over 50% in size
Starred values were filed as active, the others as inactive; ? = inconclusive; / = no result given; ! = not confirmed by another sample; [ ] = another dose, or the depositor's remark. The call rests on the fitted dose curve; in most records, active means well fitted curve in the direction sought with a large enough effect; inconclusive means small, poorly fitted or top-dose-only effect, or another doubt; inactive means no such curve, though single readings can be large; an effect the other way counts as inactive or inconclusive. Potency means the concentration at half of the fitted maximal effect.

SMILES | BAZ2B inh | G9a block | HP1b binding inh | Sfp inh | JMJD2A Tudor inh
Cc1ccc(NC2(C#N)CCCC2)cc1 | / | / | 14.0% | / | -17.9%
Cc1ccc(-n2c(SCC(=O)N(C)C)nnc2-c2ccco2)cc1 | -0.1% | 6.9% | 27.3% | 11.8% | -3.0%
S=C(Nc1ccc(Cl)c(Cl)c1)N1CCOCC1 | 8.3% | -10.0%[59 µM] | 27.6% | -8.3% | -10.9%
Cc1ccc(S(=O)(=O)C(CNC(=O)c2c(F)cccc2F)c2ccco2)cc1 (configuration not stated) | 2.2% | -33.1%[59 µM] | 3.9% | / | -14.7%
COc1ccc(Br)cc1C1C(C(=O)Nc2ccc(C)cc2C)=C(C)Nc2ncnn21 (configuration not stated) | 2.1% | 4.1%[59 µM] | 7.4% | / | -15.4%
COC(=O)c1ccc2c(=O)n(CCO)c(=S)[nH]c2c1 | -30.3% | ? | 23.8% | 9.8% | ?
CC(C)(C)NC(=O)NC(=O)COC(=O)c1cccc(OC(F)F)c1 | 7.5% | 34.0% | 47.5% | -90.9% | 7.0%
O=C(COc1ccccc1)Nc1ccc(C(=O)OCc2cc(=O)n3nc(C4CC4)sc3n2)cc1 | -2.2% | 4.3%[12.7 µM] | 16.4% | / | -1.3%
CCC(=O)Nc1ccc(CC)cc1-c1nc2ccccc2n(CC(=O)Nc2cccc(OC)c2)c1=O | -1.8% | -25.8%[59 µM] | 29.4% | / | -7.9%
Nc1nccnc1C(=O)OCC(=O)c1ccc[nH]1 | -1.2% | 50.1µM* | 6.2% | / | -15.8%
C/C=C(\C)CN1CCN(c2ccc(C)cc2)CC1 | 25.1µM* | 10µM* | -63.7% | -9.7% | 7.08µM*
Cc1ccnc(SCC(=O)Nc2sccc2C#N)n1 | 50.1µM* | -31.9% | 27.7% | -6.4% | -34.0%
COc1ccc(Cl)cc1N(C)C(=O)Cc1noc2ccc(C)cc12 | -36.3% | ? | -8.6% | / | -35.5%
CCN(CC)C(=O)c1nn(-c2ccc(OC)cc2)c(=O)c2c(N)scc12 | / | / | / | / | 56.2µM*
COc1ccc(CCNC(=O)c2cc(-c3ccccn3)nc3ccccc23)cc1 | 8.6% | -50.6%[12.7 µM] | 21.7% | / | -15.1%
CC(=O)Nc1sc(N/N=C\c2ccccc2)nc1-c1cccs1 | ? | 11.2µM* | 50.1µM* | 50.1µM* | 20µM*
O=C(Nc1nnc(-c2ccccc2)o1)C1CCCN1S(=O)(=O)c1cccs1 (configuration not stated) | 50.1µM* | -26.7% | 62.5% | / | ?
CCOc1cccc(CNc2ccc(O)cc2)c1OCc1ccc(Cl)cc1 | -34.9%[57.1 µM] | 14.1µM* | -6.9% | 44.7µM* | 79.4µM*
COc1ccc(N2CCN(C(=O)c3cc4c(-c5cccc(OC)c5)nn(C)c4s3)CC2)cc1 | 25.1µM* | ? | ? | -8.9% | 39.8µM*
CCCc1ccccc1OCCNC(C)=O | -5.0% | -6.7%[59 µM] | -10.6% | 4.9% | 15.8µM*
COc1ccc(NC(=O)c2oc3ccccc3c2NC(=O)COc2ccc(F)cc2)c(OC)c1 | -30.7% | 0.8%[59 µM] | 10.1% | / | -13.6%
Cc1ccc(Nc2nnc(SCC(=O)Nc3cccc(S(=O)(=O)N4CCCCC4)c3)s2)cc1 | -19.9% | 39.8µM* | 14.0% | 22.2% | -28.4%[57.1 µM]
CC(C)[C@H]1COCCS(=O)(=O)N1Cc1ccccc1 | / | / | 22.3% | / | -15.5%
CCC1CCCCN1C(=O)CNCC1CCCO1 (configuration not stated) | -38.7% | 17.8µM* | -23.7% | 0.6% | -7.4%[11.4 µM]
CCN(CC)c1ccc(CNc2nc3ccccc3n2CC)cc1 | 44.7µM* | 31.6µM* | ? | 2.6% | ?
SMILES | BAZ2B inh | G9a block | HP1b binding inh | Sfp inh | JMJD2A Tudor inh
CCOc1ccc2nc(N=NC3=C(O)CC(C)(C)CC3=O)sc2c1 | 44.7µM* | ? | ? | -16.0% | ?
CCCCCCC#CC1C=CC(OC(=O)OCC)C(COC(=O)OCC)O1 (configuration not stated) | / | / | / | -3.3% | /
CN(C)CCCC1Sc2ccccc2Sc2ccccc21 (configuration not stated) | / | / | 70.8µM* | / | 20µM*
CN(C(=O)c1cc2c(=O)n3ccccc3nc2n1C)c1ccccc1 | -19.4% | -0.7%[59 µM] | 35.8% | / | -18.1%
Cc1ccc(/C=C2\SC(=S)N(NS(=O)(=O)c3ccc(C)cc3)C2=O)cc1 | 50.1µM* | / | -5.1% | -4.2% | ?
CC(=O)c1ccc2c3c(ccc(O)c13)CC2 | 35.5µM* | 44.7µM* | ? | -10.3% | 44.7µM*
O=C(O)CCCCCCCCCCCNC(=O)NC12CC3CC(CC(C3)C1)C2 | 10.3% | 5.6%[2.33 µM] | 7.0% | / | -31.2%
O=c1c([N+](=O)[O-])c(N2CCCC2)c2ccccc2n1-c1ccccc1 | -17.1% | 9.3% | 38.7% | 4.3% | -10.3%
Cc1ccc(/C=C/c2onc(C)c2S(=O)(=O)N2CCC(C(=O)N3CC(C)Oc4ccccc43)CC2)cc1 (configuration not stated) | -8.7% | 11.8%[59 µM] | 7.3%[57 µM] | / | -10.2%
COc1ccc(C(O)CNc2ccc(C)cc2)cc1 (configuration not stated) | ? | -0.4%[59 µM] | -0.4% | 10.3% | -26.2%
CCOc1ccc(C(=O)Nc2ccc(OCc3cc(=O)n4cccc(C)c4n3)cc2)cc1 | 10.1% | 22.3%[59 µM] | 16.3%[57 µM] | / | -5.2%
CC(C)c1ccc(/C=C2\SC(=S)N(CCC(=O)N3CCCCC3CCO)C2=O)cc1 (configuration not stated) | ? | 44.7µM* | -38.2%[57 µM] | -17.8% | 12.6µM*
COc1cc(NC(=O)COc2ccc(-n3cnnn3)cc2)cc(OC)c1OC | / | / | 5.6% | / | -12.3%
COCC(C)n1c(C)cc(C(=O)COc2ccc(N(C)S(=O)(=O)c3ccc(NC(C)=O)cc3)cc2)c1C (configuration not stated) | ? | 35.5µM* | -11.6% | / | -31.5%
C=Cc1cc2c(cc1O)CCC1C2CCC2(C)C(O)CCC12 (configuration not stated) | / | / | 3.7% | / | -26.4%
COc1ccc(C2C=C(c3ccccc3)Nc3nc(NC(C)=O)nn32)cc1 (configuration not stated) | 50.1µM*! | ? | 26.7% | -6.9% | -9.9%
COC(=O)c1c(-c2cccs2)csc1NC(=O)c1ccc(C)cc1 | ? | ? | -23.4% | / | -28.1%
